Consider 40 compounds from PubChem BioAssay (NCI).

Compounds without any hit were thinned out: in the full panel of roughly 83,000, 20% have a hit.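 In brief: 96-well plates, 48 h treatment, single concentration, percent growth endpoint.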 The source made the active and inactive calls.

The subject of the experiment is UACC-62 melanoma. Description: NCI-60 one-dose screen, 48 h (100 = growth as untreated, 0 = no growth, -100 = all killed). Particulars: 10 µM unless noted. Here is the method:
Growth inhibition of the UACC-62 human tumor cell line is measured as a screen for anti-cancer activity. Cells are grown in 96 well plates and exposed to the test compound for 48 hours. Compounds are tested at a single concentration, which is 10^-5 M for most compounds. The reported endpoint is percent growth (GI% or GIPRCNT), where numbers from 0 - 100% represent growth inhibition, and numbers from -100% - 0 represent cell death. For example, a value of 40 represents 60% growth inhibition. A value of 0 means no net growth occurred over the course of the experiment. A value of -40 indicates 40% of cells at the beginning of the experiment died by the end of the experiment. A value of -100 means all cells are dead at the end of the experiment.
NCI-60 Human Tumor Cell Lines Screen was performed using the standard one-dose NCI protocol, which is described in more detail at https://dtp.cancer.gov/discovery_development/nci-60/default.htm.
Compounds with GIPRCNT values below 10 were considered active. Activity score was based on GIPRCNT using the following formula: […]
Score is 0 for GIPRCNT values of 100 or above, 50 for GIPRCNT values of 0, and 100 for GIPRCNT values of -100.
On to `c1ccc2cc(C[n+]3ccn(CCCCCCn4cc[n+](Cc5ccc6ccccc6c5)c4)c3)ccc2c1`, for which the growth was 50.1% (inactive). Then `COc1cc(C(=O)/C=C/c2c(Cl)nc3sccn23)cc(OC)c1OC`, with 78.7% (inactive); and `Cc1nc(/N=C(\N)NC(=O)Nc2cccc(Cl)c2)sc1C`, with 60.5% (inactive). As for `O=C(CCN1C(=O)/C(=C/c2ccc(O)cc2)SC1=S)Nc1ccc(Cl)cc1`, the figure is 83.3% (inactive); as for `CCCCOc1ccc(/C=N/NC(N)=S)cc1`, 75.5% (inactive). Then `Cc1ccc(-c2nc(N3CCN(CC(=O)Nc4ccc(Cl)cc4)CC3)c3ccccc3n2)cc1`, with 75.9% (inactive); and `O=c1c2cc(F)ccc2sc2c(N3CCNCC3)nc3ccc(F)cc3c12`, with 0.994% (active); and `CCCCCCn1c(-c2ccc(C(=O)O/N=C(\N)c3ccc4ccccc4c3)cc2)nc(-c2ccccc2)c1-c1ccccc1`, with 61.1% (inactive). Consider `O=C(Oc1cccc2ccccc12)Oc1cccc2ccccc12`, for which the growth is 103% (inactive). For `c1cc2nc(-c3cn[nH]c3)c3c(c2cc1-c1cn[nH]c1)C1CCC3C1` (stereo not given), the growth is 59.6% (inactive). As for `C[C@H]1[C@H]2[C@H]3CC[C@@H]4[C@@]5(C)CC[C@H](O)C(C)(C)[C@@H]5CC[C@@]4(C)[C@]3(C)CC[C@]23CO[C@]1(C)[C@@H](C(=O)/C=C\c1cccnc1)C3`, the figure is 41.5% (inactive); as for `COc1nc2ccccc2cc1-c1nc2c(cnn2-c2ccc(Br)cc2)c(=O)[nH]1`, 24.9% (inactive). As for `COc1cc2cc(Oc3ccc(NC(=O)Nc4cc(C(F)(F)F)cc(C(F)(F)F)c4)cc3)c(C)nc2cc1OCCN1CCOCC1`, the figure is 45.9% (inactive); as for `CCCCCCCNC(=O)CCCNc1ncnc2c1ncn2-c1cccc(C(C)O)c1` (stereo not given), 90.3% (inactive); as for `Cc1nc(NC(=O)COc2ccc(/C=C3\Cc4ccc(Cl)cc4C3=O)cc2)sc1C`, 98.8% (inactive).

For the compound `COC1=C(C)C(=O)c2c(c(CCCl)c3n2CCC3O)C1=O` (stereo not given), the growth is -60.5% (active). As for `COc1cc(C(=O)/C=C/c2ccc(OCCCCCC[P+](c3ccccc3)(c3ccccc3)c3ccccc3)cc2)cc(OC)c1OC`, the figure is -80.3% (active).

With `COc1ccc(-c2ncnc3c2ncn3CC#CCCl)cc1`, the growth was 51.2% (inactive). Then `COc1ccc(S(=O)(=O)n2c3ccccc3n3ncc(-c4nnc(C)o4)c23)cc1`, with 27.3% (inactive); and `COc1ccc(C(=O)/C=C/c2sc(Cl)nc2Cl)cc1`, with 58.8% (inactive).

Take `COc1ccc(OC)c(/C=C/c2nnc(Nc3ccccc3)o2)c1`: the growth is 92.1% (inactive). Then `CCN1C(=O)N(CC)C2Nn3c(s/c(=C\c4ccc([N+](=O)[O-])cc4)c3=O)=NC21` (stereo not given), with 75.6% (inactive); and `CCCCn1c(=O)c(-c2cc(-c3ccc(Cl)cc3)nc(-c3ccc(Cl)cc3)c2)cc2cc(C)ccc21`, with 89.7% (inactive); and `COc1ccc2sc3c(NCCCNCCO)nc4ccccc4c3c(=O)c2c1`, with 85% (inactive).

For `COc1cc(/C=C/c2c(C(C)=O)c(C)nc3ccccc23)cc(OC)c1OC`, the growth is 39.8% (inactive).

As to `Cc1ccc(-c2nc(N3CCN(CC(=O)Nc4ccc(Cl)c(C(F)(F)F)c4)CC3)c3ccccc3n2)cc1`, the growth was 83% (inactive).

On to `CCOC(=O)/C(C#N)=C\Nc1ccc2ncnc(Nc3ccc(Cl)cc3Cl)c2c1`, for which the growth is 90% (inactive).

As for `CS(=O)(=O)N(c1cc(-c2ccc3ncnc(Nc4ccc(F)c(Cl)c4)c3c2)cnc1Cl)S(C)(=O)=O`, the growth is 10.3% (inactive). Then `CCCCOc1nc2c(C)cccc2cc1-c1cc(-c2ccc(Cl)cc2)nc(-c2ccc(Cl)cc2)c1`, with 97.8% (inactive). As for `CC(C)OC(=O)Nc1ccc(-c2nc(-c3cccc(OCCN4CCOCC4)c3)c(-c3ccnc(Br)c3)[nH]2)cc1`, the figure is 15.1% (inactive); as for `Cc1cccc(NCc2cn(-c3ccc(C(=O)O)cc3)nc2-c2ccc(C(=O)O)cc2)n1`, 101% (inactive); as for `CCc1cccc2c1S/C(=C/c1ccc(Cl)cc1)C2=O`, 88.6% (inactive). As for `O=c1[nH][n+](-c2ccc(Br)cc2)no1`, the figure is 9.27% (active); as for `CN1CCN(c2ccc(-c3ccc4ncc(C#N)c(Nc5ccc(F)c(Cl)c5)c4c3)cn2)CC1`, 86% (inactive). For the compound `O=C(COc1ccc(/C=C2\Cc3ccc(Cl)cc3C2=O)cc1)Nc1nc2ccccc2s1`, the growth is 98.2% (inactive). Take `O=C(Nc1ccc(OS(=O)(=O)c2ccc(F)cc2)cc1)c1ccc(Cl)cc1`: the growth is 96% (inactive). Then `Cc1nc2ccccc2c(/C=C/c2ccc(Cl)cc2)c1C(=O)/C=C/c1cccs1`, with 68.4% (inactive); and `c1cc(-c2nnc(SSc3ncnc4nc[nH]c34)o2)ccn1`, with 11.8% (inactive). In the case of `Cc1cc(=O)oc2cc(OC(=O)N3CCN(C)CC3)ccc12`, the growth is 97.6% (inactive).

As to `COc1ccc(-c2nc(NN)c3c(C)nn(-c4ccc(F)cc4)c3n2)cc1`, the growth was 36.2% (inactive).
